# DT40 TDP1 no CPT: qHTS for Inhibitors of human tyrosyl-DNA phosphodiesterase 1 (TDP1): qHTS in cells in absence of CPT; actives 15% (n = 420,000); Potency, µM (titrated, usually from 46.2 µM), without a hit: at the top dose activity change, negative = growth inhibition, hits mostly inhibitors; DT40 Tdp1-/- hTDP1 cells, no CPT, ATP luminescence, 48 h; further: potency means the concentration at half of the fitted maximal effect; nearly all actives have a fitted effect of over 55% in size
#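 Cells were dispensed at 400 per well, compounds added by pin tool, plates incubated ≥48 hr at 37 °C, then CellTiter-Glo added for 30 min at room temperature before luminescence reading. Line: DT40 Tdp1-/- complemented with hTDP1; camptothecin omitted.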
# Gal4-VP16 FLuc: counter-screen for ROR gamma inhibitors: Gal4-VP16 reporter. Drosophila S2 Gal4-VP16 UAS-luciferase, luminescence, 20 h. Potency, µM (top dose mostly 53.6 µM), inactives show at the highest dose activity, negative = inhibition, actives largely listed as inhibitors. actives 3.5% (n = 310,000). AID 2546;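 further: Gal4-VP16 expression switched on by copper sulfate through the metallothionein promoter; potency means the concentration at half of the fitted maximal effect; nearly all actives have a fitted effect of over 50% in size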
# TDP1 cell CPT: DT40-hTDP1 cell growth loss with CPT | chicken DT40 Tdp1-/-;hTDP1 cells + 20 nM CPT, ATP luminescence, 48 h | Potency, µM (highest dose often 46.2 µM), inactives show at the highest dose activity change, negative = growth inhibition, hits mostly inhibitors | actives 12% (n = 420,000); further: potency means the concentration at half of the fitted maximal effect; nearly all actives have a fitted effect of over 55% in size
#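 Chicken DT40 Tdp1-/- cells complemented with human TDP1, 400 cells/well, exposed to compounds plus 20 nM camptothecin for at least 48 h at 37 C; viability read as ATP content by CellTiter-Glo luminescence.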
# ELG1 DNA repair: blocks ELG1-dependent DNA repair in HEK293T cells; HEK293T ELG1-luciferase reporter, luminescence, 16 h; DNA damage induced by 5-fluorouridine; Potency, µM (series often up to 46.1 µM), for inactives: at the highest dose activity change, negative = inhibition, usual class: inhibitors; actives 2.3% (n = 330,000); AID 504467; further: potency means the concentration at half of the fitted maximal effect; nearly all actives have a fitted effect of over 55% in size
#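 Step one: seed 2,000 cells per well. Step two: pin-transfer compound or DMSO alongside 5-fluorouridine. Step three: incubate 16 hr, 37 °C, 5% CO2. Step four: add ONE-Glo, wait 30 min, read luminescence.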
# RORg inh: inhibitors of mouse ROR gamma transcriptional activity; Potency, µM (titrated, usually from 53.6 µM), for the others: at the highest dose activity change, negative = inhibition, most hits filed as inhibitors; AID 2551; P51450; actives 5.4% (n = 310,000); Drosophila S2 Gal4-RORgamma UAS-luciferase reporter, 20 h; further: potency means the concentration at half of the fitted maximal effect; nearly all actives have a fitted effect of over 60% in size
# Target sequence (P51450 whole entry, looked up, the tested form may be a part): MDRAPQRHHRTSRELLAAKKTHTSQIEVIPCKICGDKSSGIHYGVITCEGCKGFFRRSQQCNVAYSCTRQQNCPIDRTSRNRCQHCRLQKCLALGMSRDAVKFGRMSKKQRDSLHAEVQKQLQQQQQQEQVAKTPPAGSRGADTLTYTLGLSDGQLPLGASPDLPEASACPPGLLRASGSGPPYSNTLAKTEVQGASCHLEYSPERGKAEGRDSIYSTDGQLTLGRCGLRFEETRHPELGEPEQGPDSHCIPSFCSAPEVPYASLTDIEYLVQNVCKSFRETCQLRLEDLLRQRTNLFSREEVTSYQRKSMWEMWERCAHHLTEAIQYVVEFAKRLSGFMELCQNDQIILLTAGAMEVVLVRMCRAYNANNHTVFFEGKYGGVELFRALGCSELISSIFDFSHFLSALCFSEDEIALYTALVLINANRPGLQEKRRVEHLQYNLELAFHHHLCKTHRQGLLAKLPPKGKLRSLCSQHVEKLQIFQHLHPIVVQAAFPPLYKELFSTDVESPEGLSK
#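 In this cell-based reporter format, copper sulfate (700 uM final) drives Gal4–ROR gamma fusion expression from a metallothionein promoter in Drosophila Schneider cells; compounds preincubated 1 hr, reporter read after 20 hr at ambient temperature.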
# IL-1B inflam inh: blocks inflammasome-driven IL-1 beta release; THP-1 LPS/ATP IL-1B secretion, AlphaLISA, 16 h; active compounds read low; activity change, % at 57.5 µM; actives 4.7% (n = 360,000); in the data active means activity change below about -50%; inconclusive means mostly about -30% to -49%
#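 Secreted IL-1B measured by AlphaLISA bead assay after 16 h compound exposure of THP-1 cells; compounds (final up to 57.5 uM) added 1 h before LPS (250 ng/mL) and ATP (1.25 mM) stimulation; lower signal means less secretion.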
# The depositor's hits bear a star; i = inactive; ? = inconclusive; . = not tested or not shown. This is a sample that favours compounds with a hit; in the whole collection about 21% have one here. Unless noted, the call rests on the fitted dose curve; in most records, active means well fitted curve in the direction sought with a large enough effect; inconclusive means small, poorly fitted or top-dose-only effect, or another doubt; inactive means no such curve, though single readings can be large; an effect the other way counts as inactive or inconclusive. On the % scale 0 is the no-effect control and ±100 the full control effect.
SMILES,DT40 TDP1 no CPT,Gal4-VP16 FLuc,TDP1 cell CPT,ELG1 DNA repair,RORg inh,IL-1B inflam inh
COc1ccc(-n2ncc(C(=O)N3CCN(Cc4ccccc4)CC3)c2C2CCN(C(=O)OC(C)(C)C)CC2)cc1,20.6µM*,.,13µM*,.,.,.
CCOC(=O)c1cc2c(=O)n3ccccc3nc2n(CC2CCCO2)c1=NC(=O)/C=C/c1ccccc1 (stereo unspecified),14.6µM*,-3.3%,?,?,?,?
CCOC(=O)N1CCC(N(C(=O)Nc2ccccc2)C(C)CC)CC1 (stereo unspecified),?,5.9%,?,7.7%,6.8%,4.8
Cc1ccccc1NC(=O)COc1coc(CN2CCCc3ccccc32)cc1=O,14.6µM*,.,20.6µM*,-19.9%,.,-3.6
Cc1cnc(CNc2cc(-c3ccccc3C)ncn2)cn1,-4.3%,24.8%,1.0%,.,-18.2%,.
COC/C=C/C1=CC2=CC(=O)C(C)(OC(=O)c3cnc4ccccc4n3)C(=O)C2=CN1c1ccccc1 (stereo unspecified),16.4µM*,-3.1%,?,?,-9.7%,21.0
C/C(=N\NC(=O)c1cccc(N/N=C(\C)c2ccco2)c1)c1ccco1,?,-4.3%,-20.2%,?,2.3%,4.7
COc1ccc(C(=O)C2CCCN(Cc3cccn3-c3nccs3)C2)cc1OC (stereo unspecified),13µM*,4.3%,18.4µM*,?,-21.3%,-27.7
COc1ccc(/C=C2\OC(=O)c3c(OC)cccc32)cc1OC,?,-7.1%,-28.3%,?,-16.6%,?
COc1cccc(S(=O)(=O)N(C)C[C@H]2OCc3cn(nn3)CCCC(=O)N([C@@H](C)CO)C[C@@H]2C)c1,22.0%,.,-3.2%,.,.,-19.6
COc1ccccc1N1CCN(C(=O)CNS(=O)(=O)c2ccc(Br)s2)CC1,?,-8.4%,?,0.0%,-4.7%,-5.1
Cc1cccc(OCCCC(=O)NCC(=O)Nc2cccc(C)c2C)c1,-22.8%,-8.4%,-27.1%,-19.8%,4.9%,-0.4
CCC(C)(C)C1CCc2[nH]nc(C(=O)N/N=C(\C)c3ccco3)c2C1 (stereo unspecified),?,?,?,?,?,-87.3*
CC(=O)N(C1=C(N2CCOCC2)C(=O)c2ccccc2C1=O)c1ccc(C(=O)O)cc1,?,11.2µM*,?,23.1µM*,?,18.3
CN(CCc1ccccc1)C(=O)c1ccc(NC(=O)Cc2cccc(NC(=O)C3CCN(C(=O)C4CCCCC4)CC3)c2)cc1,20.6µM*,.,?,.,.,20.5
CCCS(=O)(=O)NC(=O)C1(C)CCN(C(=O)c2ccc(OC)cc2)C1 (stereo unspecified),-9.4%,.,-19.3%,.,.,12.2
O=C(Nc1cccc(C(=O)O)c1)Nc1ccccc1Cl,1.6%,-9.6%,-7.9%,?,-31.6%,12.2
COc1cc(NC(=O)c2nn(C)c3c2CS(=O)(=O)c2ccccc2-3)cc(OC)c1,16.4µM*,-3.9%,?,?,16.0%,-0.2
CC(C)CC(=O)Nc1ccccc1N1CCN(c2ccc(F)cc2)CC1,?,-6.6%,18.4µM*,?,21.9%,0.0
Cc1ccc(NC(=O)CSc2nnc(-c3cc4occc4n3C)n2-c2ccccc2C)cc1F,16.4µM*,.,25.9µM*,.,.,.
CCN(CC)S(=O)(=O)c1ccc(N)cc1,-2.6%,-1.9%,5.8%,?,-5.3%,-4.0
O=C(Oc1ccc([N+](=O)[O-])cc1)C1CC(=O)N(c2ccc3c(c2)OCCO3)C1 (stereo unspecified),3.4%,.,0.7%,?,.,5.5
COc1ccc(Nc2cc(Cl)nc(N)n2)cc1,-12.0%,-15.3%,-23.9%,?,16.5%,-19.7
CC1CCCC(NC(=O)CSc2nnc(-c3cccnc3)o2)C1C (stereo unspecified),?,.,-20.1%,.,.,-4.0
Cc1ccc(NC(=S)NCC2CCN(C(C)c3ccccc3)C2)cc1C (stereo unspecified),16.4µM*,?,23.1µM*,?,8.91µM*,-28.6
SMILES,DT40 TDP1 no CPT,Gal4-VP16 FLuc,TDP1 cell CPT,ELG1 DNA repair,RORg inh,IL-1B inflam inh
CC1CCN(c2c(NCC3CCC(C(=O)Nc4ccccn4)CC3)c(=O)c2=O)CC1 (stereo unspecified),?,0.5%,5.6%,?,28.7%,-8.4
CCOC(=O)c1csc(N/N=C2\CCc3ccccc32)n1,?,?,?,8.9%,10µM*,-92.5*
CN(C)CCNC(=O)c1cccc(-c2cc(NC=O)c3ncc(-c4cccc(C(F)(F)F)c4)n3c2)c1,5.17µM*,.,3.26µM*,.,.,-109.0*
CC(C)(C)C(=O)NCCc1csc2nc(-c3ccc(F)cc3)nn12,14.6µM*,.,?,.,.,.
CCN(CC)C(=O)C1=C(C)N(CCCN2CCCC2=O)C(=O)C(CC(=O)NCc2cccc3ccccc23)C1 (stereo unspecified),?,.,-16.8%,.,.,9.4
COc1ccc(C)c2sc(N(CCN(C)C)C(=O)c3cccc(N4C(=O)CCC4=O)c3)nc12,-20.4%,.,0.7%,-6.0%,.,-6.4
Cc1ccc(/C=C/c2onc(C)c2S(=O)(=O)N2CCC(C(=O)N(CCC(C)C)Cc3ccco3)CC2)cc1,16.4µM*,.,?,.,.,.
CC(=O)c1ccc(NC(=O)c2ccc([N+](=O)[O-])o2)cc1,1.84µM*,12.6µM*,2.06µM*,-3.8%,6.31µM*,-97.5*
Clc1ccccc1-c1nc(Nc2ccncc2)c2ccccc2n1,?,-10.2%,?,.,11.2µM*,.
Cc1oc(-c2ccccc2)nc1CS(=O)CC(=O)NC1CCCC1 (stereo unspecified),-15.0%,-3.5%,0.7%,13.5%,-2.2%,12.0
Cc1ccc(F)cc1NC(=O)COC(=O)C1CC2CCCC(C1)C2=O (stereo unspecified),-15.8%,.,-9.1%,.,.,8.3
COc1ccccc1C=Cc1ccnc2ccccc12,?,.,?,.,.,-93.1*
Cc1nc(SCC(=O)NCc2ccco2)nc(C)c1C,6.8%,-3.8%,7.5%,-1.7%,7.08µM*,13.9
CCOc1ccccc1CNC(=O)C1CCN(S(=O)(=O)c2c(C)noc2/C=C/c2ccccc2F)CC1,?,.,-24.1%,.,.,.
O=C(Nc1nc(-c2ccc(Cl)cc2)cs1)C1CCCO1 (stereo unspecified),23.1µM*,-1.6%,?,?,35.2%,-69.5*
Cc1sc2ncnc(N3CCN(Cc4ccccc4)CC3)c2c1-c1ccc(F)cc1,?,-19.9%,?,-21.6%,9.2%,-54.8*
COc1cc2c(cc1O)C(Cc1ccc(O)cc1)[N+](C)([O-])CC2 (stereo unspecified),-4.0%,3.0%,-18.8%,16.6%,-3.3%,5.5
